Our source for the Potency and outcome values is PubChem BioAssay (Tox21).

Results filed as inconclusive are left out. The source made the active and inactive calls. Unless noted, calls follow the shape of the dose curve; as a rule, active = well fitted curve in the direction sought with a large enough effect in the repeat runs; inconclusive = weak or mixed curves; inactive = flat fitted curve, though single readings scatter.

A short description of experiment [1]: qHTS assay to test for compound auto fluorescence at 535 nm (green) in HEK293 cells (AID 720680). In general terms: In qHTS, concentration-response curves come from the screen itself.
Experiment [2] in a line: qHTS assay to test for compound auto fluorescence at 460 nm (blue) in HEK293 cell free culture (AID 720681). Also: potency is read from the fitted curve at half-maximal effect. In outline: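 Blue fluorescence (Ex 405/Em 460 nm, triamterene-equivalent) was read immediately after pin transfer of compound or DMSO into medium (DMEM, 10% FBS) without cells.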
Experiment [3] in a line: qHTS assay to test for compound auto fluorescence at 535 nm (green) in HEK293 cell free culture (AID 720682). An outline of the steps: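 Green-label autofluorescence (485 nm excitation, 535 nm emission) measured on compound added to cell-free culture medium (DMEM, 10% FBS). Output is expressed relative to fluorescein.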
Experiment [4] in a line: qHTS assay to test for compound auto fluorescence at 590 nm (red) in HEK293 cell free culture (AID 720683). An outline of the steps:
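Red-channel autofluorescence of compounds in culture medium (DMEM, 10% FBS), no cells, measured at 540/590 nm. Rose Bengal sodium is the reference fluorophore for equivalence.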

Experiment [5] can be described thus: qHTS assay to test for compound auto fluorescence at 590 nm (red) in HepG2 cell free culture (AID 720684). In outline:
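Plate contents were MEM with 10% FBS plus test compound or DMSO, no cells. Fluorescence was recorded with 540 nm excitation and 590 nm emission.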

A short description of experiment [6]: qHTS assay to test for compound auto fluorescence at 535 nm (green) in HepG2 cell free culture (AID 720686).
For experiment [7], the target named is Glucocorticoid receptor (Homo sapiens) (UniProt P04150). Briefly: qHTS assay to identify small molecule agonists of the glucocorticoid receptor (GR) signaling pathway (AID 720691; active = well fitted activation curve with a large enough effect in the signal ratio in the repeat runs, not every such curve was filed as active; the % refers to the signal ratio; also: potency is read from the fitted curve at half-maximal effect). Particulars: GR-bla HeLa, beta-lactamase reporter ratio, 18 h; activation: at 62.4 µM (top of the series). In outline:
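Reporter read-out: fluorescence intensity following 2 h room-temperature LiveBLAzer B/G FRET substrate loading. Prior step: GR-bla HeLa cells held 4 h, then treated 18 h at 37 C.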

Experiment [8] has the same target. Briefly: qHTS assay to identify small molecule antagonists of the glucocorticoid receptor (GR) signaling pathway (AID 720692; active = well fitted inhibition curve with a large enough effect in the signal ratio in the repeat runs, not every such curve was filed as active; the % refers to the signal ratio). An outline of the steps:
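Dexamethasone (5 nM final) stimulated a stably integrated GRE-beta-lactamase reporter in HeLa cells during 18 h co-incubation with compounds; signal was quantified as fluorescence intensity of B/G FRET substrate after 2 h.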

Experiment [9] can be described thus: qHTS assay to test for compound auto fluorescence at 460 nm (blue) in HepG2 cell free culture (AID 720685). An outline of the steps: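 Compound (23 nL) or DMSO pinned into cell-free MEM with 10% FBS; blue fluorescence read at 405/460 nm excitation/emission, expressed as auto-fluorescence equivalency to triamterene.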
A short description of experiment [10]: qHTS assay to test for compound auto fluorescence at 460 nm (blue) in HepG2 cells (AID 720687). In outline: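 Blue-channel autofluorescence (Ex/Em 405/460 nm, triamterene-equivalent) was measured after 1 hr compound exposure at 37 C, 5% CO2. Cells were HepG2, plated overnight at 37 C in MEM plus 10% FBS.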

Chain of Glucocorticoid receptor (Homo sapiens) (P04150 whole entry, looked up): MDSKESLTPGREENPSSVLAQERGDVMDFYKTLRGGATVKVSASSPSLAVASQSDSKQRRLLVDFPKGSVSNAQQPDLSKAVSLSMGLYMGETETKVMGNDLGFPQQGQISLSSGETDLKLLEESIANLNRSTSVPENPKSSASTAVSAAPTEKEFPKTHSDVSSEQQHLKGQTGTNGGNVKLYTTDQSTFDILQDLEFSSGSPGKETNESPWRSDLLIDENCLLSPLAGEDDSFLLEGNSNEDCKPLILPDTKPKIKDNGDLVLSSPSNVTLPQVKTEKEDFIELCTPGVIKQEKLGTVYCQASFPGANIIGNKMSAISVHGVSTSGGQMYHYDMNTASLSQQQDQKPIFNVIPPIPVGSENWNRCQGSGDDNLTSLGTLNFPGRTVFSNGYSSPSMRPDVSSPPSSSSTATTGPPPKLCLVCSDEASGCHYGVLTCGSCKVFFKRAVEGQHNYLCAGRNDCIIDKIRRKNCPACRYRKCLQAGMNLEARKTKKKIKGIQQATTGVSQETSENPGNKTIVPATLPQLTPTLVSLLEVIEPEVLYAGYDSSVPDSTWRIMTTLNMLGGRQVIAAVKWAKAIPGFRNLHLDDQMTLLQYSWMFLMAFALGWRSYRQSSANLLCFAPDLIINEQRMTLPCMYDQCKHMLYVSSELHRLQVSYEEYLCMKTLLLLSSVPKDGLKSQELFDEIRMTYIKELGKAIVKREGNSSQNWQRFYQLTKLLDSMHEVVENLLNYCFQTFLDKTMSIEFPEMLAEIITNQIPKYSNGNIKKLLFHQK

As to `C[C@H](O)[C@H](O)[C@H]1CNc2nc(N)[nH]c(=O)c2N1`, the Potency result in [1], in experiment [3], in experiment [4], in experiment [5], in experiment [6] and in experiment [7] was “inactive” in each case. The Potency result in [8] is “inactive”. Also, the Potency in experiment [2] was 12.6 µM (active).

As to `CCOc1ccc(N=Nc2ccc(N)cc2N)cc1`, the Potency result in experiment [1], in [2], in experiment [3], in experiment [4] and in experiment [5] was “inactive” throughout. For the same compound, the compound was classed as inactive in experiment [9] and in experiment [10].

As to `CCCCC(=O)N(Cc1ccc(-c2ccccc2-c2nn[nH]n2)cc1)[C@@H](C(=O)O)C(C)C`, the Potency entry in experiment [1], in experiment [2], in experiment [3], in [4], in [5] and in experiment [7] was “inactive” in each case. In experiment [8], the Potency entry is “inactive”. The result in [9] and in [10] was inactive.

For the compound `COC(F)(F)C(Cl)Cl`, the Potency result in experiment [1], in experiment [2], in experiment [3], in experiment [4], in experiment [5] and in [6] was “inactive” each time. The Potency result in experiment [8] was “inactive”. In experiment [9], the compound was classed as inactive.

For `CCCCC(O)c1ccccc1` (stereo unspecified), the Potency entry in experiment [1], in [2], in experiment [3], in experiment [4], in experiment [5] and in [7] was “inactive” in each case. In addition, the Potency result in experiment [8] was “inactive”. Also, the compound was classed as inactive in experiment [9] and in experiment [10].

Take `CN1c2cc(O)c(N=NC(N)=O)cc2CC1S(=O)(=O)O` (stereo unspecified): the Potency entry in [1], in experiment [2], in [3], in [4] and in experiment [5] was “inactive” throughout. Further, the result in [9] and in [10] was inactive.

For the compound `CN1CCN(CCCN2c3ccccc3Sc3ccccc32)CC1`, the Potency result in [1], in [2], in [3], in experiment [4], in experiment [5] and in experiment [7] was “inactive” each time. Further, the Potency entry in experiment [8] is “inactive”. For the same compound, the compound was classed as inactive in [9] and in experiment [10].

With `CNc1cc(OC)c(C(=O)N[C@H]2CCN(Cc3ccccc3)[C@H]2C)cc1Cl`, the Potency entry in experiment [1], in [2], in [3], in experiment [4], in experiment [5] and in experiment [6] was “inactive” throughout. Besides, the Potency result in experiment [7] and in experiment [8] was “inactive” in each case. Moreover, the call in experiment [9] was inactive.

`CN1CCN(C2=Nc3ccccc3Cc3ccccc32)CC1`: the Potency entry in [1], in experiment [2], in [3], in experiment [4], in experiment [5] and in experiment [7] was “inactive” each time. Also, the Potency entry in [8] is “inactive”. Besides, the outcome in [9] and in experiment [10] was inactive.

Regarding `CCN(CC)CCOC(=O)c1cccnc1`, the Potency result in experiment [1], in experiment [2], in experiment [3], in experiment [4], in experiment [5] and in experiment [7] was “inactive” each time. Further, the outcome in [9] and in experiment [10] was inactive.

Take `CC(C)=CCC/C(C)=C/C=C/C(C)=C/C=C/C(C)=C/C=C/C=C(C)/C=C/C=C(C)/C=C/C=C(\C)CCC=C(C)C`: the Potency result in experiment [1], in experiment [2], in experiment [3], in [4], in experiment [5] and in [7] was “inactive” in each case. The Potency result in experiment [8] is “inactive”. For the same compound, the outcome in experiment [9] and in experiment [10] was inactive.

As to `CC(=O)[C@]1(O)Cc2c(O)c3c(c(O)c2[C@@H](O[C@H]2C[C@H](N)[C@H](O)[C@H](C)O2)C1)C(=O)c1c(O)cccc1C3=O`, the Potency entry in experiment [1], in [2], in [3], in experiment [4] and in experiment [5] was “inactive” each time. In addition, the compound was classed as inactive in experiment [9] and in experiment [10].

With `CCCCCCCCCCCCCCCCCCCCCC(=O)Nc1ccn([C@@H]2O[C@H](CO)[C@@H](O)[C@@H]2O)c(=O)n1`, the Potency entry in experiment [1], in experiment [2], in [3], in experiment [4], in experiment [5] and in [7] was “inactive” throughout. The compound was classed as inactive in [9].

Regarding `N#Cc1ccc2c(c1)N(CCCN1CCC(O)CC1)c1ccccc1S2`, the Potency entry in experiment [1], in experiment [2], in experiment [3], in experiment [4], in experiment [5] and in [7] was “inactive” each time. In addition, the Potency entry in [8] is “inactive”. The compound was classed as inactive in experiment [9] and in [10].

For `CCOC(=O)C1=C(COCCN)NC(C)=C(C(=O)OC)C1c1ccccc1Cl` (stereo unspecified), the Potency entry in experiment [1], in experiment [2], in experiment [3], in experiment [4], in [5] and in experiment [8] was “inactive” each time. Besides, the call in [9] and in [10] was inactive.

As for `CCCCC(=O)OCC(=O)[C@]1(O)Cc2c(O)c3c(c(O)c2[C@@H](O[C@H]2C[C@H](NC(=O)C(F)(F)F)[C@H](O)[C@H](C)O2)C1)C(=O)c1c(OC)cccc1C3=O`, the Potency entry in experiment [1], in [2], in experiment [3], in experiment [4] and in experiment [5] was “inactive” in each case. The compound was classed as inactive in [9] and in [10]. In experiment [7], the Potency is 7.56 µM (active).

In the case of `CC(=O)N[C@@H]1C(O[C@H]2O[C@H](C(=O)O)C(O)[C@H](O)[C@H]2O)[C@H](O)[C@@H](CO)O[C@H]1O[C@@H]1C(C(=O)O)O[C@@H](O[C@H]2[C@H](O)[C@@H](CO)OC(O)[C@@H]2NC(C)=O)[C@H](O)[C@H]1O` (stereo partly specified), the Potency result in [1], in experiment [2], in [3], in [4], in [5] and in experiment [7] was “inactive” throughout. Further, in [8], the Potency entry is “inactive”. Further, the compound was classed as inactive in experiment [9] and in experiment [10].

Regarding `NCCCC[C@H](NC(=O)[C@@H]1CCCN1C(=O)[C@@H]1CSSC[C@H](N)C(=O)N[C@@H](Cc2ccccc2)C(=O)N[C@@H](Cc2ccccc2)C(=O)N[C@@H](CCC(N)=O)C(=O)N[C@@H](CC(N)=O)C(=O)N1)C(=O)NCC(N)=O`, the Potency result in experiment [1], in experiment [2], in [3], in [4], in [5] and in experiment [7] was “inactive” in each case. Further, the Potency entry in experiment [8] is “inactive”. Also, in experiment [9], the call was inactive.

For `O=P(O)(O)OC(CO)CO`, the Potency result in experiment [1], in experiment [2], in experiment [3], in experiment [4], in experiment [5] and in experiment [7] was “inactive” throughout. Also, the compound was classed as inactive in experiment [9] and in experiment [10].
